From PubChem BioAssay AID1347426 (Functional Genomics Laboratory (NCATS/FGL), 2020) come the findings set out here.

Out of some 31,000 sequences screened, about 1,400 (4.5%) were called active. The sample as a whole holds a higher share of actives than the screen did. Unmarked numbers belong to inactive results.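 Rule for the calls: active = median seed-adjusted z-score above 1 or below -1; inactive = the rest.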

This assay is described as follows: Novel Modifiers of Survival Motor Neuron (SMN) Protein: Gene Identification via Genome-wide siRNA Screen.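 Note: luminescence tracks full-length SMN protein made from the SMN2 reporter.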 The settings on record: HEK293T SMN2-luciferase reporter, siRNA knockdown, 72 h; actives lie on both sides. A digest of the protocol: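 Steps: spot 1 pmol siRNA, add Lipofectamine RNAiMax in serum-free DMEM, seed HEK293T SMN2–luciferase reporter cells; incubate 72 h at 37 °C; add ONE-Glo; normalize luminescence to control siRNA, log10, MAD. Candidates: |MAD| > 1.0.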
For the sequence GCAUUGUCCGUCUUCAUCATT against GLP1R, the median seed-adjusted z-score was 0.

With CGGUCAUGCUGAUCACCUUTT against GPR119, the median seed-adjusted z-score is -0.382.

Take GCCGAUACCUUCACUCGAATT against TAP1: the median seed-adjusted z-score is -0.506.

In the case of CCUUUAUGCCUGAUCCUCATT against SULT1C3, the median seed-adjusted z-score was -0.731.

Regarding GAAACAACUUGAUUUCGAATT against PCDHB8, the median seed-adjusted z-score is 1.15 (active).

Turning to GAACCUCAGUCAAAUCGAUTT against OXSR1, the median seed-adjusted z-score was -0.0682.

For the sequence CCUUCAAUGUGGGCUACCATT against DEGS2, the median seed-adjusted z-score was -0.305.

On to GCAGGGUCAUUACGACUCATT against PAX9, for which the median seed-adjusted z-score was -1.16 (active).

CUGAUGAUCUACUCAUAUATT against TEKT1: the median seed-adjusted z-score is 0.222.

For the sequence CGGUUAGAUUUGGACAGUATT against ARHGAP9, the median seed-adjusted z-score is 0.

As for CAGUCACUGCACUACAGAATT against ATF7, the median seed-adjusted z-score was 0.903.

As for AGAGGUCCUUCAAAACAGATT against ENTPD6, the median seed-adjusted z-score is 0.438.

For the sequence CCACAUAGGUCAGAAACGATT against CLDN17, the median seed-adjusted z-score was 0.

Turning to GGAUAUCGCACUUCACUCATT against ELL, the median seed-adjusted z-score is -0.497.

Take GGAUCUGCAUAGUGACCAATT against PSMB1: the median seed-adjusted z-score was -0.35.

In the case of GGUCCCAGCUUGAAGAGAATT against CSTB, the median seed-adjusted z-score was 1.08 (active).

For GCAAAUACGUGUAGACCUATT against EXOSC9, the median seed-adjusted z-score is -0.00796.

Take CAAGAACGUGUACAAGUUUTT against RPN2: the median seed-adjusted z-score was -0.217.

Consider AGCCGUGGAUGGUAGAUCUTT against ZNF2, for which the median seed-adjusted z-score is -0.119.

With GAUCUAUUCUUAAUGCCGATT against TFB1M, the median seed-adjusted z-score was 0.172.

In the case of CAGUCUUCACUGACAACUATT against VIP, the median seed-adjusted z-score is 1.52 (active).

With GCUAAGAGCUUCGUGCUGATT against LGALS1, the median seed-adjusted z-score was 0.033.

Consider CAUCACCGCUGGGUCCAAATT against FABP1, for which the median seed-adjusted z-score is -0.302.

For the sequence GCCUAUUCAUCGGAAGGUATT against SENP2, the median seed-adjusted z-score is 0.

Consider CCAACAGGAGAGUACGUGATT against STRADA, for which the median seed-adjusted z-score is 0.415.

Regarding GGAGUAACCUGGAUGAGGATT against C3, the median seed-adjusted z-score was 0.0281.

Regarding CAAUGUCCGGAAGCAGUUUTT against ACAD8, the median seed-adjusted z-score was 1.06 (active).

In the case of GAGUGCAAUUGGAACCUGATT against ARHGAP30, the median seed-adjusted z-score is 0.0946.

CACAAGAUAUCAGGAGAAATT against FCRL2: the median seed-adjusted z-score was -0.294.

As to GGCUGUACAUCGAUAGCUATT against PGM1, the median seed-adjusted z-score was 0.136.

As to CCUCAGAACCGGCAAGAAATT against TNFAIP1, the median seed-adjusted z-score was 0.0766.

Consider GCACGAGGCUGGUACAGUUTT against MFNG, for which the median seed-adjusted z-score is 0.377.

Regarding CUAUAGGUUUUAUAGCAUUTT against LIPA, the median seed-adjusted z-score is 0.535.

Turning to GAUAAAAGGAUGGAUGAAATT against PRPF6, the median seed-adjusted z-score is -1.06 (active).

For the sequence CUGUAGAACUAGUCCUUAUTT against PRKRIR, the median seed-adjusted z-score was 0.

For CGUGUGGACUUGACAAGCATT against OBSCN, the median seed-adjusted z-score is -0.798.

As to GCAUGUCCCGAAAACAAGATT against KLF7, the median seed-adjusted z-score is 0.393.

As for GCACUGAUGUAAAUUACUUTT against RAB6C, the median seed-adjusted z-score is -1.08 (active).

On to AGCAUGUGGUAGACGAGAATT against RGS19, for which the median seed-adjusted z-score is 0.295.

Turning to CAAGCUUGUUAACAUCAAATT against NPVF, the median seed-adjusted z-score is 0.588.

As for AGAUCGACUUGAUCGUGCATT against CDK10, the median seed-adjusted z-score is 0.327.

For the sequence GGACAACGAUAACCGAUCATT against CA1, the median seed-adjusted z-score is 0.262.

With GGGACGAGAUGGUAAAGAATT against ATP2B2, the median seed-adjusted z-score was 1.37 (active).

With CAAGGGUUUUCUUACAAUATT against GNA13, the median seed-adjusted z-score was 0.

Regarding GCCGCAUCGUAGCUCGUAATT against RRAD, the median seed-adjusted z-score is -0.267.

CCAUCUCAGGAGUUAGCUATT against ZNF281: the median seed-adjusted z-score is 1.19 (active).

CCCGGUCACUUCUGAGAAATT against ZNF696: the median seed-adjusted z-score was 0.17.

Consider ACAUGGACGUGAAAGGGAATT against WFIKKN2, for which the median seed-adjusted z-score was -0.353.

As for GGUUUGAAGGGUUGACUCATT against STK38L, the median seed-adjusted z-score was 0.079.

Consider CAGAUACUUUAGGACUCAATT against UGT2B4, for which the median seed-adjusted z-score is 0.0707.

For AGUACUUUGUAUUGGGAUATT against RCE1, the median seed-adjusted z-score was -1.19 (active).

As for GCUUUGUGAACGACAAUUATT against RABGGTB, the median seed-adjusted z-score is -0.856.

In the case of GCCUUAAGGUCAAGGUCUATT against UNC5B, the median seed-adjusted z-score was -0.0207.

With CGAUGUCUAGAGAACAGCATT against LAMB1, the median seed-adjusted z-score is 1.07 (active).

For the sequence GCGUUAUCCUCGUACCUUUTT against STC2, the median seed-adjusted z-score is -0.00039.

For the sequence GUCUGUAACUGAGCAAGGATT against YWHAZ, the median seed-adjusted z-score was 0.721.

For GGCUGAUAAAAAUCCACGATT against RICS, the median seed-adjusted z-score was 0.665.

Turning to CUUCAAGAAUAAGUACGAATT against KRT7, the median seed-adjusted z-score was 0.

As for CACCUAUAGUGACGAUAUATT against MEP1B, the median seed-adjusted z-score was 1.46 (active).

For the sequence CCACUACGGUGUUCAUGCATT against PPARD, the median seed-adjusted z-score is 0.0283.

GGACCAGAACCACAAGCAATT against GHSR: the median seed-adjusted z-score was 0.18.

Regarding GCACAACACUCGCUCCAAUTT against GLT8D1, the median seed-adjusted z-score is 1.22 (active).

Regarding GGAGAACCAUAGAAAACCATT against RIPK3, the median seed-adjusted z-score is 0.123.

As for GACUAUUCCUGAUCCUUAUTT against AGBL2, the median seed-adjusted z-score was -0.796.

Regarding ACACAGCUGUUGUACCUCATT against MAP4, the median seed-adjusted z-score was 1.67 (active).

Take GAACUUGACCAGUUAGACUTT against GTF3C3: the median seed-adjusted z-score is 0.21.

As for GGAUGAGAACAUUAAAACATT against COQ3, the median seed-adjusted z-score is 0.426.

Turning to GUAUCAGCAUUGAUAGAUATT against GPR21, the median seed-adjusted z-score is 0.246.

For GUAUGGAGAUCUCUACGGATT against RYR3, the median seed-adjusted z-score is 0.
